Measurements reported in PubChem BioAssay (NCATS).
Values without a mark were called inactive. Records with an inconclusive call do not appear. Entries that show only a call come without a potency. Activity calls are given as the source filed them. Calls come from the whole dose curve; as a rule, active = well fitted curve in the direction sought with a large enough effect; inconclusive = small, poorly fitted or top-dose-only effect, or another doubt; inactive = no such curve, though single readings can be large; an effect the other way counts as inactive or inconclusive. Where a SMILES comes first, the peptide text is derived from it. [ ]: non-standard residue; d: D form. ξ: configuration not given here. ξLac(3-iPr) = CC(C)CC(O)C(=O)O; NMeV = CN[CH](C(=O)O)C(C)C; βAla = NCCC(=O)O

Experiments:
[1] = target: Glutathione peroxidase 1 (Homo sapiens) (UniProt P07203); experiment: Primary qHTS Assay for Inhibitors of Recombinant Selenoprotein Glutathione Peroxidase 1 (GPX1) (AID 1845191); note: nearly all actives have a fitted effect of over 65% in size
Sequence of Glutathione peroxidase 1 (Homo sapiens) (P07203 whole entry, looked up): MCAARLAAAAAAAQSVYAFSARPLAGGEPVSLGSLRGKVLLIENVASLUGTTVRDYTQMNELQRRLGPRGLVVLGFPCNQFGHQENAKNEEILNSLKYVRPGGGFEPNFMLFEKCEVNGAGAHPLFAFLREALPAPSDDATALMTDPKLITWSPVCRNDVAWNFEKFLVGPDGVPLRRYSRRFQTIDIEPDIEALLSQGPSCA
Method in brief: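 NADPH consumption tracked by fluorescence at 340/450 nm between t=0 and t=15 min, room temperature. Final mix: 10 nM GPX1, 100 nM glutathione reductase, 1 mM GSH, 0.5 mM NADPH, 0.5 mM cumene hydroperoxide, 0.01% BSA; 30 min compound–enzyme preincubation.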

[2] = target: Phospholipid hydroperoxide glutathione peroxidase GPX4 (Homo sapiens) (UniProt P36969); experiment: Primary qHTS Assay for Inhibitors of Recombinant Selenoprotein Glutathione Peroxidase 4 (GPX4) (AID 1845192); note: nearly all actives have a fitted effect of over 65% in size; for activity change, negative = inhibition: series mostly up to about 50 µM
Sequence of Phospholipid hydroperoxide glutathione peroxidase GPX4 (Homo sapiens) (P36969 whole entry, looked up): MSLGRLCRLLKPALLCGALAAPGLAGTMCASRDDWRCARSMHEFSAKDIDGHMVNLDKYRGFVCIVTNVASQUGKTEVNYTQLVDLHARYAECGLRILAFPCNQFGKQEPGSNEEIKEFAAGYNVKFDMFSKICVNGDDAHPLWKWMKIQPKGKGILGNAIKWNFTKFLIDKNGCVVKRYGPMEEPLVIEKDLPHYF
Method in brief: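 NADPH consumption followed by fluorescence at 340/450 nm, t=0 and after 15 min at room temperature. Reaction started with cumene hydroperoxide (0.5 mM final) after 30 min compound–GPX4 preincubation; final 200 nM GPX4, 100 nM GR, 1 mM GSH, 0.5 mM NADPH.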

[3] = target: Luciferin 4-monooxygenase (Photinus pyralis) (UniProt P08659); experiment: Primary firefly luciferase (FLuc) qHTS assay for identification of artifact compounds. (AID 1845220); note: nearly all actives have a fitted effect of over 60% in size; for activity change, negative = inhibition: series mostly up to about 54 µM
Method in brief: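 FLuc 10 nM; luciferin 10 uM; ATP 10 uM; Tris-acetate pH 7.6, Mg-acetate 10 mM; 15 min RT preincubation; 5 min reaction; luminescence.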

[4] = Primary fluorescence-based thiol-reactive (MSTI) qHTS assay for identification of artifact compounds. (AID 1845221); note: nearly all actives have a fitted effect of over 65% in size; note: potency is the fitted concentration of half-maximal effect;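 for activity change, negative = thiol reactive: series mostly up to about 54 µM; thiol-reactive compounds lower the probe fluorescence signal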
Method in brief: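 Compounds were incubated 1 h at room temperature in the dark with the MSTI probe (4 uM) in PBS pH 7.4, 2% DMSO. Signals were normalized between Acetyl-MSTI and MSTI.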

[5] = tested on: Nanoluciferase (engineered Oplophorus gracilirostris luciferase); experiment: Primary Nanoluciferase (NLuc) qHTS assay for identification of artifact compounds. (AID 1845222);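 note: NLuc secreted into diluted conditioned medium of S16 cells; series mostly up to about 54 µM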
Method in brief: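 NLuc from S16 cell medium (1:55) plus test compounds, 15 min, room temperature. Luminescence after Nano-Glo (1:100) addition, 5 min.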

[6] = Primary redox qHTS assay for identification of artifact compounds. (AID 1845223)
Method in brief: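 Redox-cycling detection via DTT (250 uM final) oxidation coupled to Amplex Red (25 uM)/HRP (250 mU/mL) in HBSS. 15 min preincubation plus 30 min after DTT, room temperature. Ex/Em 525/598 nm; 4-parameter Hill fit against DMSO and 10 uM DA3003.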

Structure (SMILES) | Potency [1] | Potency [2] | Potency [3] | Potency [4] | Potency [5] | Potency [6] | activity change, negative = inhibition [3] | activity change, negative = thiol reactive [4] | activity, negative = inhibition [5] | redox activity (% of DA3003) [6] | outcome [3]
C=C1C[C@@]23CCC4[C@@](C)(CCC[C@@]4(C)C(=O)OC)C2CC[C@@H]1C3 (some centres not stated) | inactive | inactive | inactive | inactive | inactive | inactive |  |  |  |  | 
COc1cc2c(cc1O)[C@H](c1ccc(O[C@@H]3O[C@H](CO)[C@@H](O)[C@H](O)[C@H]3O)c(OC)c1)[C@@H](CO)[C@](O)(CO)C2 | inactive | inactive | inactive | 5.19 µM (active) | inactive | inactive |  |  |  |  | 
COC(=O)C1=CO[C@@H](O[C@@H]2O[C@H](CO)[C@@H](O)[C@H](O)[C@H]2O)[C@@H]2[C@@](C)(O)[C@@H](OC(=O)/C=C/c3ccc(O)cc3)C[C@]12O | inactive | inactive | inactive | 3.27 µM (active) | inactive | inactive |  |  |  |  | 
CCCCc1ccc(C(=O)Nc2cc(-c3ccc(Cl)cc3)nn2-c2ccc(Cl)cc2)cc1 | inactive | inactive | inactive | inactive | inactive | inactive |  |  |  |  | 
CN(C)C(=O)NC1CCC(CCN2CCN(c3cccc(Cl)c3Cl)CC2)CC1 (configuration not stated) | inactive | inactive |  |  |  |  | 2.95% [at 11.6 µM] | 20.5% [at 11.5 µM] | -1.17% [at 11.6 µM] | -4.67% [at 11.5 µM] | 
CCOC(=O)CCN(C(=O)c1ccc2c(c1)nc(CNc1ccc(C(=N)N)cc1)n2C)c1ccccn1 | inactive | inactive | inactive | inactive | inactive | inactive |  |  |  |  | 
O=C(O)c1ccccc1NC(=O)N1CCC(c2ccccc2C(F)(F)F)CC1 | inactive | inactive | inactive | inactive | inactive | inactive |  |  |  |  | 
CC(C)[C@@H]1C(=O)N(S(C)(=O)=O)[C@@H]2CCN(C(=O)/C=C/CN3CCCCC3)[C@H]21 | inactive | inactive | inactive | inactive | inactive | inactive |  |  |  |  | 
CC1(C=O)CC[C@]2(C(=O)O[C@@H]3O[C@H](CO)[C@@H](O)[C@H](O)[C@H]3O)CC[C@]3(C)C(=CCC4[C@@]5(C)C[C@H](O)[C@H](O[C@@H]6OC[C@@H](O)[C@H](O)[C@H]6O)[C@@](C)(CO)C5CC[C@]43C)C2C1 (some centres not stated) | inactive | inactive |  |  |  |  |  | 182% [at 11.5 µM] | 2.01% [at 11.6 µM] | 8.25% [at 11.5 µM] | inactive [at 11.6 µM]
C=C(C)[C@@H]1CC[C@]2(C)CC[C@]3(C)[C@H](CC[C@@H]4[C@@]5(C)CC[C@@H](O)C(C)(C)[C@@H]5CC[C@]43C)[C@@H]12 | inactive | inactive | inactive | inactive | inactive | inactive |  |  |  |  | 
C=C1CCC2C(C)(COC(C)=O)CCCC2(C)C1CCC(C)CC(=O)O (configuration not stated) | inactive | inactive | inactive | inactive | inactive | inactive |  |  |  |  | 
C[C@@H]1O[C@@H](O[C@H]2[C@H](O[C@H]3CC[C@@]4(C)C(CC[C@]5(C)C4C=C[C@]46OC[C@@]7(CCC(C)(C)C[C@H]74)[C@@H](O)C[C@]65C)[C@]3(C)CO)O[C@H](CO)[C@@H](O)[C@@H]2O[C@@H]2O[C@H](CO)[C@@H](O[C@@H]3O[C@@H](C)[C@H](O)[C@@H](O)[C@H]3O)[C@H](O)[C@H]2O)[C@H](O)[C@H](O)[C@H]1O (some centres not stated) | inactive | inactive |  |  |  |  | -4.04% [at 11.6 µM] | 81.1% [at 11.5 µM] | -2% [at 11.6 µM] | 9.95% [at 11.5 µM] | 
O=C(/C=C\n1cnc(-c2cc(C(F)(F)F)cc(C(F)(F)F)c2)n1)N1CC(F)(F)C1 | inactive | inactive | inactive | inactive | inactive | inactive |  |  |  |  | 
Nc1nc2c(c(=O)[nH]1)C[C@@H](CCc1ccc(C(=O)N[C@@H](CCC(=O)O)C(=O)O)cc1)CN2 | inactive | inactive | inactive | inactive | inactive | inactive |  |  |  |  | 
C[C@@H]1CCC2C(C)(C)[C@H](O)CC[C@]2(C)[C@@]12Cc1c(O)cc3c(c1O2)CN([C@@H](CCC(=O)O)C(=O)O)C3=O (some centres not stated) | inactive | inactive | inactive | inactive | inactive | inactive |  |  |  |  | 
Cc1cc(OCc2nnc(SC3CCCC3)n2-c2cccnc2)ccc1-c1ccc(S(C)(=O)=O)cc1 | inactive | inactive | inactive | inactive | inactive | inactive |  |  |  |  | 
CC(C)(O)/C=C/CC(C)(O)C1C(O)CC2(C)C3CCC4C(C)(C)C(=O)CCC4(C)C3CCC12C (configuration not stated) | inactive | inactive | inactive | inactive | inactive | inactive |  |  |  |  | 
CC(C)(C)CCN1C[C@@H]2C(CNC(=O)c3cc(Cl)cc(Cl)c3)[C@@H]2C1 (some centres not stated) | inactive | inactive | inactive | inactive | inactive | inactive |  |  |  |  | 
COc1cc2ncnc(Nc3cccc(Cl)c3F)c2cc1OC(=O)N1CCN(C)C[C@H]1C | inactive | inactive | inactive | inactive | inactive | inactive |  |  |  |  | 
COC(=O)c1cc(OC)c(O[C@@H]2O[C@@H](C)[C@H](O)[C@@H](O)[C@H]2O)c(OC)c1 | inactive | inactive | inactive | inactive | inactive | inactive |  |  |  |  | 
CC(C)CC1OC(=O)C2CCCN2C(=O)CCNC(=O)C(Cc2ccccc2)NC(=O)C(C(C)C)N(C)C(=O)C(C(C)C)N(C)C1=O (configuration not stated) (cyclo([ξLac(3-iPr)][NMeV][NMeV]F[βAla]P); configuration not given here) | inactive | inactive | inactive | inactive | inactive | inactive |  |  |  |  | 
CC(C)(C)c1ccc(S(=O)(=O)NCc2ccc(C(=O)Nc3cccnc3)cc2)cc1 | inactive | inactive | inactive | inactive | inactive | inactive |  |  |  |  | 
